The source of these data is PubChem BioAssay (NCI).

The structures appear in SMILES notation. Compounds without any hit were thinned out: in the full panel of roughly 83,000, 20% have a hit.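 How to read the values: 0–100, growth inhibition (40 = 60% inhibited); 0, no net growth; -100 to 0, cell death (-40 = 40% of starting cells died; -100 = all dead).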 A number with no mark means an inactive call. Calls of active or inactive are those of the source. The calls were made as follows: active = growth percent below 10; inactive = the rest.

What all share (test): NCI-60 one-dose screen, 48 h (100 = growth as untreated, 0 = no growth, -100 = all killed)
What all share (conditions): 10 µM unless noted

For assay [1], the system named is RPMI-8226 leukemia.
Assay [2] has as its system OVCAR-8 ovarian.
Assay [3] concerns OVCAR-5 ovarian.
Assay [4] deals with OVCAR-4 ovarian.
The subject of assay [5] is SK-OV-3 ovarian.
Assay [6] relates to IGROV1 ovarian.
In assay [7] the test system is OVCAR-3 ovarian.
Assay [8] relates to HS 578T breast.
Assay [9] has as its system NCI/ADR-RES ovarian.
The test system of assay [10] is T-47D breast.
Assay [11] relates to BT-549 breast.
For assay [12], the system named is MDA-MB-435 melanoma.
For assay [13], the system named is SW-620 colon.
Assay [14] relates to MCF7 breast.
For assay [15], the system named is HCT-116 colon.
The test system of assay [16] is KM12 colon.
Assay [17] relates to HCC-2998 colon.

On to `CCC1(c2ccccc2)Oc2ccccc2-n2c(C#N)c3ccccc3c2C1=O` (centres undefined), for which the growth is 92.6% in assay [1]; 98.4% in assay [2]; 108% in assay [3]; 99.8% in assay [4]; 91.4% in [5]; 93.9% in [6]. Moreover, the growth is 103% in [7]; 105% in [8]; 95.6% in assay [9]; 91.7% in assay [10]; 104% in assay [11]; 106% in assay [12]. Moreover, the growth is 107% in assay [13], 85.1% in [14], 86.7% in assay [15] and 102% in assay [16].

Turning to `Cn1c(=O)c2c(nc(Br)n2CCC(=O)Nc2ccc(F)cc2)n(C)c1=O`, the growth is 101% in assay [1]; 100% in assay [2]; 94.7% in [3]; 114% in assay [4]; 83.6% in assay [5]; 107% in assay [6]. Besides, the growth in assay [7] is 125%; in [8], 102%; in [9], 101%; in assay [10], 97.3%; in assay [11] it was 91.8%; in [12] it was 108%. Moreover, the growth in assay [13] was 103%; in assay [14] it was 100%; in [17], 103%; in [16] it was 107%.

Regarding `C=CC1=C(C(=O)O)N2C(=O)[C@@H](NC(=O)/C(=N\O)c3csc(N)n3)[C@H]2SC1` (stereo in doubt), the growth in assay [1] is 113%; in [2], 102%; in assay [3], 95.7%; in [4], 108%; in assay [5], 107%; in [6] it was 120%. For the same compound, the growth was 108% in assay [7]; 103% in assay [8]; 98% in assay [9]; 114% in [10]; 118% in [11]; 109% in assay [12]. In addition, the growth in assay [13] is 106%; in [15], 105%; in assay [17], 105%; in assay [16] it was 112%.

In the case of `N#Cc1c(N2CCOCC2)nc2sc3cc(Cl)ccc3n2c1=N`, the growth in [1] is 94.4%; in assay [2], 95.7%; in assay [3] it was 95.2%; in assay [4], 102%; in assay [5] it was 67.3%; in assay [6] it was 67.2%. Moreover, the growth was 104% in [7]; 66.8% in assay [8]; 99% in assay [9]; 33.1% in assay [10]; 129% in [11]; 114% in assay [12]. Also, the growth was 98.3% in assay [13], 74.7% in assay [14], 122% in [17] and 82.3% in assay [16].

`COC(=O)CCC1=C(CC(=O)OC)C(C)=N/C1=C\c1[nH]c(-c2ccc[nH]2)cc1OC`: the growth was -42.3% (active) in [1]; 9.85% (active) in assay [2]; 65% in [3]; 27.4% in [4]; 64.6% in assay [5]; 42.1% in assay [6]. The growth in [7] is 17.4%; in assay [8], 52.2%; in assay [9], 17.5%; in [10], 40.1%; in assay [11], 52.3%; in [12], 17.3%. For the same compound, the growth in assay [13] is 21.5%; in [14] it was 3.83% (active); in assay [17], 33.7%; in [16], 28.1%.

For `Clc1ccc([C@@H]2C[C@@H]3Cc4cc(Br)c5ccccc5c4N2O3)c(Cl)c1`, the growth in assay [1] was 89.3%; in assay [2] it was 98.3%; in assay [3], 101%; in assay [4] it was 84.7%; in [5], 79.5%; in assay [6] it was 79.4%. In addition, the growth in [7] was 41.6%; in assay [8], 92.3%; in assay [9], 55.5%; in assay [10], 96.9%; in [11] it was 97.7%; in assay [12], 4.61% (active). In addition, the growth in assay [13] was 55.4%; in assay [14] it was 34%; in assay [15], 76.6%; in assay [16] it was 66.7%.

For the compound `COc1cc(/C=C2\CCC/C(=C\c3ccc(OCC4CO4)c(OC)c3)C2=O)ccc1OCC1CO1` (centres undefined), the growth in [1] is -2.29% (active); in [2] it was 0.499% (active); in assay [3] it was 86%; in [4], 47.1%; in assay [5] it was 20.1%; in [6], -12.6% (active). Also, the growth in [7] is -22.8% (active); in [8], 23.4%; in assay [9] it was 56.8%; in [10], 46.3%; in assay [11], 30.3%; in assay [12] it was -32.3% (active). Moreover, the growth is -23% (active) in [13], -6.99% (active) in assay [14], -54.7% (active) in [15] and -0.568% (active) in [16].

On to `O=C(CCc1nnc(Cn2ccnc2)o1)c1nc2ccccc2[nH]1`, for which the growth is 117% in assay [1]; 105% in [2]; 103% in assay [3]; 107% in assay [4]; 108% in assay [5]; 106% in [6]. Besides, the growth in assay [7] was 118%; in assay [8] it was 112%; in [9], 99.8%; in assay [10] it was 102%; in assay [11] it was 114%; in [12], 111%. The growth in [13] was 109%; in [14] it was 106%; in [15], 106%; in assay [16], 111%.

Regarding `Fc1ccc(-c2nc(Nc3ccc(-c4nc5ccccc5[nH]4)cc3)nc(N3CCOCC3)n2)cc1`, the growth in assay [1] is -73.4% (active); in assay [2], -73.8% (active); in assay [3], -74.7% (active); in assay [4], -73.9% (active); in assay [5] it was -89.9% (active); in assay [6] it was -71.2% (active). For the same compound, the growth in assay [7] is -95.6% (active); in assay [8], -40.3% (active); in assay [9] it was -87.5% (active); in assay [10], -64.8% (active); in [11], -73.6% (active); in [12], -86.1% (active). Besides, the growth in assay [13] is -74.2% (active); in [14] it was -73.8% (active); in assay [17], -89.9% (active); in assay [16], -91.3% (active).
